Results taken from PubChem BioAssay (EPA / NIEHS).
Records with an inconclusive call do not appear. The source made the active and inactive calls. How the source made its calls: active means hit-call score of the fitted dose curve at least 0.9, where 1 is the maximum; inconclusive means response in the unintended direction; inactive means score below 0.9.

Legend:
[1] = biological target: Cellular tumor antigen p53 (Homo sapiens) (UniProt P04637); experiment: TOX21_p53_BLA_p3_ratio: Tox21 HCT-116 p53 Agonism Beta-lactamase Assay, Ratio, Phase 3 (AID 2283596)
Procedure, shortened: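 Cells were seeded at 4000/well, rested 5 h at 37C, then dosed with DMSO compound solutions (217-fold dilution) for 16 h. CCF4-AM substrate was loaded for 2 h at room temperature, and the 460/530 nm emission ratio was fitted for gain of signal versus DMSO.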

[2] = biological target: Cellular tumor antigen p53 (Homo sapiens) (UniProt P04637); experiment: TOX21_p53_BLA_p5_ratio: Tox21 HCT-116 p53 Agonism Beta-lactamase Assay, Ratio, Phase 5 (AID 2283599)
Procedure, shortened: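 Beta-lactamase reporter ratio (blue 460 nm over green 530 nm, 405 nm excitation) after 2 h CCF4-AM loading, in HCT-116 cells exposed 16 h at 37 C to compounds pinned at 217-fold dilution. Increases relative to DMSO baseline scored.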

[3] = TOX21_p53_BLA_p5_viability: Viability Assessment in the Tox21 HCT-116 p53 Agonism Beta-lactamase Assay, Phase 5 (AID 2283600)
Procedure, shortened: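 Viability came from CellTiter-Glo ATP luminescence, read after 30 min at room temperature. Before this, HCT-116 p53-bla cells (4000/well) had 16 hours of compound exposure at 37C, with DMSO stocks diluted 217-fold on transfer.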

[4] = TOX21_p53_BLA_p4_viability: Viability Assessment in the Tox21 HCT-116 p53 Agonism Beta-lactamase Assay, Phase 4 (AID 2283597);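 further: hits lower the luminescence signal meaning cytotoxicity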
Procedure, shortened: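 Cytotoxicity as reduced cellular ATP (CellTiter-Glo luminescence, 30 min room temperature), measured in the same wells following the CCF4 FRET p53 reading. Human HCT-116 cells received compounds in DMSO (217-fold dilution) for 16 h.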

[5] = biological target: Cellular tumor antigen p53 (Homo sapiens) (UniProt P04637); experiment: TOX21_p53_BLA_p4_ratio: Tox21 HCT-116 p53 Agonism Beta-lactamase Assay, Ratio, Phase 4 (AID 2283601)
Procedure, shortened: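 Signal is the blue/green (460nm/530nm) ratio of cleaved versus uncleaved CCF4-AM substrate, read after 2 h substrate loading. Cells were HCT116 carrying the p53-responsive beta-lactamase reporter, dosed 16 h at 37C, 5% CO2; CellTiter-Glo measured in parallel.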

[6] = TOX21_TRB_BLA_Antagonist_Followup_viability: Viability Assessment in the Tox21 Thyroid Hormone Receptor beta Antagonism Beta-lactamase (BLA) Follow-Up Assay (AID 2283961)
Procedure, shortened: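 ATP-based CellTiter-Glo luminescence (30 min, room temperature) run in the same wells as the TRβ-bla readout. Cells: GeneBLAzer HEK293T expressing GAL4-TRβ LBD, exposed 18 h at 37C to compounds at 11 concentrations in triplicate, stripped-serum medium.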

[7] = TOX21_TR_RXR_BLA_Antagonist_Followup_viability: Viability Assessment in the Tox21 Thyroid Hormone Receptor beta Retinoid X Receptor alpha (RXRa) Antagonism Beta-lactamase (BLA) Follow-Up Assay (AID 2283979)
Procedure, shortened: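 Follow-up compounds (11 concentrations, triplicate) were incubated 16 h at 37C/5% CO2 with HEK293T RXRa-bla cells seeded at 2,500/well in charcoal-stripped-serum medium. ATP content by CellTiter-Glo luminescence gave viability; curves fitted in both directions against DMSO.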

[8] = biological target: Thyroid hormone receptor alpha (Rattus norvegicus) + Thyroid hormone receptor beta (Rattus norvegicus) (UniProt P18113+P63059); experiment: TOX21_TR_LUC_GH3_Antagonist_Followup: Tox21 GH3 Thyroid Hormone Receptor Antagonism Luciferase Follow-Up Assay (AID 2283942)
Procedure, shortened: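 Loss of T3-driven (1.0 nM final) reporter activity in GH3 cells was read by ONE-Glo luminescence after 24 h incubation at 37C; 15-point compound series spanned 92 uM to 5nM final, 1,500 cells/well.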

THRB (gene 7068) = THRB (gene 7068) (UniProt P10828); experiment: TOX21_TRB_BLA_Antagonist_Followup_ratio: Tox21 Thyroid Hormone Receptor beta Antagonism Beta-lactamase (BLA) Follow-Up Assay, Ratio (AID 2283958)
Procedure, shortened: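 Read-out: blue/green (460:530 nm) ratio of cleaved to uncleaved CCF4-AM after 2 h at room temperature, fitted against DMSO baseline. HEK293T UAS-bla cells carrying GAL4-human TRβ LBD were exposed 18 h, 37C/5% CO2.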

[9] = biological target: Retinoic acid receptor RXR-alpha (Homo sapiens) (UniProt P19793); experiment: TOX21_TR_RXR_BLA_Antagonist_Followup_ratio: Tox21 Thyroid Hormone Receptor beta Retinoid X Receptor alpha (RXRa) Antagonism Beta-lactamase (BLA) Follow-Up Assay, Ratio (AID 2283972)
Procedure, shortened: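 After 5 h attachment at 37C, HEK293T RXRa-bla cells (2,500/well, 2% charcoal-stripped FBS, no phenol red) received compounds at 11 concentrations in triplicate for 16 h. Beta-lactamase read as 460:530 nm ratio after 2 h RT substrate loading.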

Measured: AC50

Chain of Cellular tumor antigen p53 (Homo sapiens) (P04637 whole entry, looked up): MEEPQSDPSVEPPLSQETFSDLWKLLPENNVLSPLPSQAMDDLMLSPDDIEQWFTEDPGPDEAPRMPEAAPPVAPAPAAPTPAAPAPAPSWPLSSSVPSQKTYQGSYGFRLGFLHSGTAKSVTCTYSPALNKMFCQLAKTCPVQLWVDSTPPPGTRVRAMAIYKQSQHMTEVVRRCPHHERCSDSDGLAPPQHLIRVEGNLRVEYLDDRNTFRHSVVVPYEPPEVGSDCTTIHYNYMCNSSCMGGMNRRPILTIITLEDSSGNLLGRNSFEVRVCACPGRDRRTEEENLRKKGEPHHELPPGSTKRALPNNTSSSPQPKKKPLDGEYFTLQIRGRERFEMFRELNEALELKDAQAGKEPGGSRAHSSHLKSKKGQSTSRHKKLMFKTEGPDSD
Chain of Retinoic acid receptor RXR-alpha (Homo sapiens) (P19793 whole entry, looked up): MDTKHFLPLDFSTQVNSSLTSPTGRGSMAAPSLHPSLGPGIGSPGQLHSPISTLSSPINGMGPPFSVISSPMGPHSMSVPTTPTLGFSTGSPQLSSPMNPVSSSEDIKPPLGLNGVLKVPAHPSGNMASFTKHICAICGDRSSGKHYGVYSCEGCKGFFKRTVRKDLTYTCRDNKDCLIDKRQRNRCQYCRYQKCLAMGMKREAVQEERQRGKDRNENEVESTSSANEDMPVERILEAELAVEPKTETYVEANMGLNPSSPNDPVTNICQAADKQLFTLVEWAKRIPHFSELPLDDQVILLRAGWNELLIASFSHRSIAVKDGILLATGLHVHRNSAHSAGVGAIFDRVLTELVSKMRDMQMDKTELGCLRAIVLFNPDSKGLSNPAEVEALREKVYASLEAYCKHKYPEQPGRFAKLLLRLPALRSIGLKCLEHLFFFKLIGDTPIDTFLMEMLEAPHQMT
Chain of THRB (gene 7068) (P10828 whole entry, looked up, the tested form may be a part): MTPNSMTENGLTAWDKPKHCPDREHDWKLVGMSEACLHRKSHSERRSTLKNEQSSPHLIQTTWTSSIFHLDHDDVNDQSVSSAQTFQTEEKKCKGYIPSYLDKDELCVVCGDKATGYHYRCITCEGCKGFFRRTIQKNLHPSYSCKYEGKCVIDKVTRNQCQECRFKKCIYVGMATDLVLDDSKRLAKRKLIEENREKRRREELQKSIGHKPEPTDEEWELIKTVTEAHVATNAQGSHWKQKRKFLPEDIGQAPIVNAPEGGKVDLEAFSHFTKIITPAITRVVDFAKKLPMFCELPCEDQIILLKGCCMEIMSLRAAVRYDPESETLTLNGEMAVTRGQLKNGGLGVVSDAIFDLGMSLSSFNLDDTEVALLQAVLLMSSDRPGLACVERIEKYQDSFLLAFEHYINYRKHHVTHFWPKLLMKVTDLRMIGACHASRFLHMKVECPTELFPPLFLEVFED

CC1CCCC(C)N1NC(=O)c1ccc(Cl)c(S(N)(=O)=O)c1 (stereo unspecified)
inactive: [1] | [2] | [3]

CNc1c2c(nn1C)CCCC2
inactive: [1] | [4] | [2] | [3]

CCC1NC(=O)c2cc(S(N)(=O)=O)c(Cl)cc2N1 (stereo unspecified)
inactive: [1] | [2] | [3] | [5]

C1CSCCS1
inactive: [1] | [4] | [2] | [3]

O=C(COCCOCCOCC(=O)Nc1c(I)cc(I)c(C(=O)O)c1I)Nc1c(I)cc(I)c(C(=O)O)c1I
inactive: [1] | [2] | [3]

C[N+]1(C)CCN(CC(O)(c2ccccc2)C2CCCCC2)CC1 (stereo unspecified)
inactive: [1] | [4] | [3]

O=C(O)C(O)[C@H](O)[C@@H](O)[C@H](O)[C@H](O)CO (stereo partly specified)
inactive: [1] | [4] | [2] | [3] | [5]

Cc1c[nH]c2ccccc12
inactive: [1] | [4] | [2] | [3] | [5]

O=C1CCCc2ccccc21
inactive: [1] | [4] | [2] | [3] | [5]

O=C(CCN1CCN(CCO)CC1)N1c2ccccc2Sc2ccc(C(F)(F)F)cc21
inactive: [1] | [4] | [2] | [5]

Nc1nc(N)c(-c2ccccc2)s1
inactive: [1] | [4] | [2] | [3] | [5]

Cc1nc2ccccc2s1
inactive: [1] | [4] | [3]

Cl.Cl.N.N.[Cl-].[Cl-].[Pt+2]
inactive: [1] | [2]

O=C1CCN(c2ccccc2)N1
inactive: [1] | [4] | [3]

CC[C@]1(O)C[C@H]2CN(CCc3c([nH]c4ccccc34)[C@@](C(=O)OC)(c3cc4c(cc3OC)N(C=O)[C@H]3[C@@](O)(C(=O)OC)[C@H](OC(C)=O)[C@]5(CC)C=CCN6CC[C@]43[C@@H]65)C2)C1
active: [1] 2.09 nM | [2] 4.86 nM | [5] 18.4 nM
inactive: [3]

Oc1cc(O)cc(O)c1
inactive: [1] | [2] | [3]

CCOC(=O)C1=C[C@]2(CC)CCCN3CCc4c(n1c1ccccc41)[C@@H]32
inactive: [6] | [7]

FC(F)(F)c1ccccc1Cl
inactive: [4] | [5]

O=C1NC(=O)[C@H]2[C@@H]1[C@@H]1C=C[C@H]2C1
inactive: [4] | [2] | [5]

NC(=O)[C@@H]1C[C@]2(NC(=O)NC2=O)c2cc(F)ccc2O1
inactive: [4] | [2] | [3] | [5]

COc1ccc(CCNCC(O)COc2cccc(C)c2)cc1OC (stereo unspecified)
inactive: [4]

CS(=O)(=O)NC(=O)CCC/C=C\C[C@H]1C(=O)C[C@@H](O)[C@@H]1/C=C/[C@H](O)COc1ccccc1
inactive: [4] | [2]

NNc1nnc(Cc2ccncc2)c2ccccc12
inactive: [1] | [8] | THRB (gene 7068) | [6] | [9] | [7]

CC(=O)[C@@]1(O)CC[C@H]2[C@@H]3C=C(Cl)C4=CC(=O)[C@@H]5C[C@@H]5[C@]4(C)[C@H]3CC[C@@]21C
inactive: [4] | [3]

[Cl-].[Cl-].[NH-]CC[NH-].[Pt+4]
inactive: [4]

CN(CC(=O)N1CCOCC1)Cc1c(Cl)cccc1NC(=O)c1ccccc1
inactive: [4] | [3] | [5]
